The text below walks through data of the supplement of paper PMC6555819.

The subject of this test is RXRa homodimer (NR concentration 180 nM). Nature of the test: PBM binding z-score (relative to random genomic background probes); higher = stronger binding; sequences stand for … in GC…GCGATTGACAGCGTAGAATGAAGG
Summed up:
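Binding z-scores take random background probes as their reference. They come from custom Agilent 4×180K protein-binding microarrays incubated 1 h with ligand-free nuclear receptor dimers, with antibodies against each partner (one per run) detecting binding. Scanned fluorescence was regression-normalized.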
Turning to ATATGTAGGTTACATCCGGGTCATCCAGGCTATG, the PBM binding z-score came out at 2.89.

For TCTGCTAGGTCAACGATGGTCAGTTAATCTGCTA, the PBM binding z-score is 2.5.

CGTCCAAGGTCACGGTCAGTGAAAGAGACTCGAA yielded a PBM binding z-score of 7.6. Turning to CCAGACAGGTGAGAAGGTAACTCAGCCTCGATTA, the PBM binding z-score is 0.448.

Take GATACAGGGTCGGCTAGAGGCCAGAGTATGGAAA: the PBM binding z-score amounted to 1.49. The sequence CCTAGTTGTTCAGGAGGTCACACACCGGATATGA gave a PBM binding z-score of 4.73.

For TCGAGTAGGTCACGGGGGCATTCAGGGATGAAGA, the PBM binding z-score was 6.31. Under AGAATGAGGTTAAGTTCAGGGAAACAGAATACAT stands 3.6; under CCTACTGGGCCAAAAAGGTCATTGATGCCGATAA, 5.23. Consider AATACAGGGTCACGAGGCCAGAGTAGGTACGAAT, for which the PBM binding z-score was 7.67. With CCTTACGGGTAACGAGGTTATAGCACGACGAGCG, the PBM binding z-score worked out at 1.43.

In turn, CCTACTGGGCCAAAAAGTTCATTGATGCCGATAA returned a PBM binding z-score of 0.748.

AGAATGAGGTCAAGATCAGGGAAACAGAATACAT registered a PBM binding z-score of 6.66. As for CTATGTAGGTTAGGGGGGTCATTCAGTTTGAAAG, the figure is 5.83; as for TGTCAATGTTCAAAGGTAACGTAAGTATCCACAC, 0.776; as for CGTCCAAAGTCAAAGGTCAGTGAAGAGATGACGG, 5.96. ATATGTAGGTTAGCTGAGGTCATTCAGACTAGGC returned a PBM binding z-score of 4.53. The sequence TCTAGTTGGTCACGGAGGTCCCACACGACGGGTA registered a PBM binding z-score of 0.931.

Consider CGAACTAGGTCGAGGACAGTGAATCTCCGCACGC, for which the PBM binding z-score was 0.381. Consider CAAACTAGGTCACCGAAAGGTCAAAGTCCGCATG, for which the PBM binding z-score came out at 7.88.

Sequence CCTGCTAGGTCATGGTCAGCGAATCTACAGTATG gave a PBM binding z-score of 3.09. Under CGTCCAAGGTCAAGGTCAATGAAAGAGACTCGAA stands 6.52.
